Assay outcomes (PubChem)
In the library only some 4.8% were active in any assay of this set; here they are far more common.
ssDAF-12 act = activators of S. stercoralis DAF-12 nuclear receptor; AID 652126; 370,000 compounds, 1% hits; activation, % at 6.8 µM; HEK293 ssDAF-12/GRIP1 lit1-tk-luc reporter, luminescence; % of 3 µM dafachronic acid response;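 active = activation above the mean over all tested compounds plus 3 SD, cut at about 0.9% in these data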;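 also: 0% = DMSO-only wells and 100% = 3 µM delta7-dafachronic acid wells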
hgDAF-12 ag = hgDAF-12 agonism, primary luciferase screen; HEK293 GAL4-hgDAF12 UAS-luciferase reporter, agonist luminescence; normalized to butyrate control; activation, % at 6.8 µM; 370,000 compounds, 1.8% hits;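 active = activation above a cutoff set at the mean of all screened compounds plus 3 SD, cut at about 10% in these data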;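 also: 0% = DMSO wells and 100% = sodium butyrate wells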
DAX1 inh-1 = blocks DAX1 repression of SF-1 activated StAR promoter. HEK293T StAR-luciferase reporter, SF-1/DAX-1 repression relief. 370,000 compounds, 1.1% hits. inhibition, % at 6.8 µM;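 active = inhibition above the mean over all tested compounds plus 3 SD, cut at about 3.6% in these data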;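 also: 0% = DAX-1 cells with DMSO and 100% = cells lacking DAX-1 with DMSO; higher inhibition means more luminescence from relief of DAX-1 repression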
hcDAF12 agonist = H. contortus DAF-12 activation, primary screen. HEK293 hcDAF-12 lit1-tk-luc reporter, luminescence; 0% DMSO, 100% Δ7-dafachronic acid. activation, % at 6.8 µM. 370,000 compounds, 1.4% hits;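 active = activation above the mean of all tested compounds plus 3 SD, cut at about 5.5% in these data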;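 also: 100% = response to 3 µM Δ7-dafachronic acid high control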
NR1D1 modulator = Rev-erb alpha (human) modulation. P20393. Rev-erbα–FITC-DNA binding, fluorescence polarization, 90 min. activity, % at 10 µM. 370,000 compounds, 0.79% hits;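 active = activity above about 14%, limit read from the data; passing the limit was not always enough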;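 also: 0% = DMSO wells with 35 nM protein and 100% = DMSO wells with 750 nM protein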
DAX1 inh-2 = inhibits human nuclear receptor DAX1. 340,000 compounds, 0.99% hits. inhibition, % at 6.75 µM. AID 504766. HEK293 Gal4-DAX1 luciferase reporter, luminescence. P51843;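 active = inhibition above the mean over all tested compounds plus 3 SD, cut at about 4.2% in these data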;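 also: 0% = DAX1-transfected cells with DMSO and 100% = empty-vector control cells with DMSO; inhibition shows as a rise in luminescence from relieved DAX1 repression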
DAX1 inh confirm = confirmation of human DAX1 (NR0B1) inhibitors. shares compounds with DAX1 inh-1. 2,400 compounds, 87% hits. HEK293T StAR-promoter luciferase reporter, SF-1/DAX-1 repression. inhibition, % at 6.8 µM;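 active = inhibition above the average of every tested compound plus 3 SD, cut at about 3.8% in these data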;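 also: 0% = DAX-1 cells with DMSO and 100% = no DAX-1 control cells with DMSO; active compounds raise luminescence by relieving repression of the StAR reporter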
SF1 mutant ctr = nonselective inhibitor or artifact in SF-1 mutant DAX1 counter-screen. HEK293 StAR-luciferase, SF-1 AF2 mutant, luminescence. AID 652136. shares compounds with DAX1 inh-1. 2,400 compounds, 78% hits. inhibition, % at 6.8 µM;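 active = inhibition above the mean of all tested compounds plus 3 SD, cut at about 3% in these data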;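 also: 0% = DAX-1 transfected cells with DMSO and 100% = cells without DAX-1 with DMSO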
LXRb hcDAF ctr = counter-screen for hcDAF-12 agonists: agonists of human LXR-beta | HEK293 Gal4-LXR tk-luc reporter, luminescence, 24 h; normalized: DMSO 0%, positive control 100% | activation, % at 6.8 µM | shares compounds with hcDAF12 agonist | 3,400 tested, under 10 active;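 active = mean percent activation of the reporter above a cutoff set as the average over tested compounds plus their standard deviation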
hcDAF12 ag = hcDAF-12 agonism, confirmation assay. 3,400 compounds, 61% hits. AID 743032. activation, % at 6.8 µM. HEK293 hcDAF-12 lit1-tk-luc reporter, luminescence; % of Δ7-dafachronic acid response. shares compounds with hcDAF12 agonist;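 active = mean activation across triplicate tests above the threshold derived from the earlier primary screen, cut at about 5.5% in these data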;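 also: 0% = DMSO only wells and 100% = 3 µM Δ7-dafachronic acid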
Active calls of the source: *; · = no result shown.

SMILES	ssDAF-12 act	hgDAF-12 ag	DAX1 inh-1	hcDAF12 agonist	NR1D1 modulator	DAX1 inh-2	DAX1 inh confirm	SF1 mutant ctr	LXRb hcDAF ctr	hcDAF12 ag
O=c1c2c(nc3cc(-c4ccc(F)cc4)[nH]n13)CCCC2	1	10	5.4*	6.9*	11	-1	11*	3.4*	1	5
C=CCN(CC#CC1=CCCCC1)Cc1ccccc1	-1	2	0	-2	0	·	·	·	·	·
C/C(=N\NC(=O)c1ccccc1O)c1ccc(NC(=O)c2ccccc2)cc1	0	12*	6.0*	7.4*	-1	0	3	2	0	2
CCCCc1nc2cc(C(=O)N(C)C3CCOCC3)ccc2o1	1	10	4.6*	7.6*	5	1	5.5*	6.8*	0	3
NC(=O)c1c(NC(=O)c2cc3ccccc3o2)sc2c1CCC2	1.9*	13*	4.8*	9.9*	19	3	14*	7.6*	2	15*
CCc1cc2ccc(OC)cc2nc1SCC(=O)NNC(C)=O	0	-1	0	-2	2	3	·	·	·	·
c1ccc(-c2csc(Nc3ccc4c(c3)OCO4)n2)cc1	2.6*	21*	22*	17*	11	·	14*	7.8*	2	17*
COCCNc1ncnc2c1cnn2-c1ccc(Cl)cc1	0	12*	4.9*	6.9*	5	2	11*	6.4*	2	5
NC(=O)c1ccsc1NC(=O)c1ccc2c(c1)CCCC2	2.5*	19*	6.8*	14*	2	0	12*	7.8*	2	21*
Cc1ccc2nc(CSc3nc(C)cc(C)c3C#N)[nH]c2c1	2.0*	9	5.8*	17*	-4	1	14*	7.4*	2	20*
Cc1ccc(C(=O)N=c2sccn2C)cc1C	1.6*	12*	10*	14*	-2	1	11*	7.2*	1	11*
CCOc1ccc(S(=O)(=O)NC2=NCCCCC2)cc1	-1	0	1	-1	-1	-1	·	·	·	·
O=C1C(C=Nc2ccccc2O)=C(O)c2ccccc21	2.0*	16*	5.9*	20*	3	0	12*	5.1*	2	19*
CCc1cc2cc(C)cc(C)c2nc1SCC(=O)Nc1cc(C)on1	-1	0	0	2	10	0	·	·	·	·
CC(C)C(=O)N[C@H]1[C@H](O)CCC[C@@]12C(=O)N(Cc1ccccc1)c1ccccc12	-1	2	1	1	-1	·	·	·	·	·
Cc1csc(NC(=O)c2cncc(Br)c2)n1	0	11*	5.2*	6.8*	10	0	13*	7.8*	1	4
COC(=O)c1nn(-c2ccccc2)c(=O)cc1O	-1	0	0	-1	2	-1	·	·	·	·
CCOC(=O)c1cccc(NC(=O)CN(C)S(=O)(=O)c2ccc(Br)s2)c1	-2	-2	-1	-1	2	·	·	·	·	·
COc1ccccc1Nc1ccc(C(=O)NC2CCCCC2)cn1	-2	1	0	0	·	0	·	·	·	·
